The values that follow come from PubChem BioAssay AID485347 (National Center for Advancing Translational Sciences (NCATS), 2010).

The structures appear in SMILES notation. “And” between values parts separate entries of the source, which are not always exact repeats. Equal entries are not always repeated. About 1,200 (0.35%) of roughly 340,000 compounds were called active.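 How the source made its calls: active means potentiation over 3 SD above the plate norm (cut at about 30% in these data); inactive means the rest.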 The entries come from a sample that favours actives as a whole. Where a structure was tested more than once in an assay, its records may differ in their call.

Chain of D(2) dopamine receptor (Homo sapiens) (P14416 whole entry, looked up): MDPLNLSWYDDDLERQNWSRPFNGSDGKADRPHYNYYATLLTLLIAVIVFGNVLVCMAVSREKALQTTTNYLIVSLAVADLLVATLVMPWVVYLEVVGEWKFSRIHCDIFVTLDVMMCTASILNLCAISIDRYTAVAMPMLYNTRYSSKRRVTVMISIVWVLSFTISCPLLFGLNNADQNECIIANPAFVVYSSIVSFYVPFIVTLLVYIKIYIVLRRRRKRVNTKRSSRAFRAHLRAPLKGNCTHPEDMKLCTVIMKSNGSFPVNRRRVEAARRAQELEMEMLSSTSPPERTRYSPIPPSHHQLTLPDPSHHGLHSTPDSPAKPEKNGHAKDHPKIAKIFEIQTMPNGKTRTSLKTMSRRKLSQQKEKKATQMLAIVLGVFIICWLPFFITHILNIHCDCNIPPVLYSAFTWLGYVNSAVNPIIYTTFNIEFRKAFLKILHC

In the assay the target is D(2) dopamine receptor (Homo sapiens) (UniProt P14416). Nature of the assay: HTS Assay for Positive Allosteric Modulators of the Human D2 Dopamine Receptor: Primary Screen for Potentiators. Further: 0% is about no effect. The conditions noted are these: HEK293 T-REx D2, calcium flux, EC20 dopamine potentiation; at 10 µM; stronger effect = higher value. The gist of the method:
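Tetracycline-induced HEK293 T-REx cells force-coupled to calcium signalling expressed D2; compounds were pin-added after a 10 s baseline, read kinetically 180 s, then an EC20 dopamine challenge followed with a further 180 s calcium read.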
With `CCOC(=O)c1ccc(NC(=O)c2csc3c2CCCCC3)cc1`, the potentiation is 1.32% (inactive).
For `CCOc1ccccc1C1CC(c2ccccc2)Nc2nc(N)nn21` (configuration not stated) the value was 14.5% (inactive); for `CCc1ccc(NS(=O)(=O)c2ccc3[nH]cc(C(=O)NCCc4cccc(C)c4)c(=O)c3c2)cc1`, -7.11% (inactive).
For `CCN(CC)S(=O)(=O)c1ccc2c(c1)N(CC(=O)NCc1ccccc1)C(=O)CS2` the value was -1.87% (inactive).
Next, `Cc1c(NC(=O)CSc2nnc(-c3cccnc3)n2N)c(=O)n(-c2ccccc2)n1C`: 73.3% (active); `COc1ccccc1N1CCN(c2ncnc3onc(-c4ccc(F)cc4)c23)CC1`: -4.24% (inactive).
Take `FC(F)Oc1ccccc1C1CC(c2ccc(Br)s2)Nc2ncnn21` (configuration not stated): the potentiation was 31.8% (active).
As for `COc1ccc(NC(C)=O)cc1NC(=O)CN1CCN(c2ccc(F)cc2)CC1`, the potentiation is -0.119% (inactive).
For `CCOC(=O)CN1CCC(c2ccccc2)CC1` the value was -9.51% (inactive); for `CCN(CC)S(=O)(=O)c1ccc2[nH]cc(C(=O)NCCc3ccccc3)c(=O)c2c1`, -2.89% (inactive) and 46.8% (active); for `Cc1nnc(NCc2ccccc2)c2c1nnn2Cc1ccc(F)cc1`, -11.5% (inactive).
For `CC(C)c1ccc(C(=O)NCCCc2ccccc2)cc1` the value was -14.7% (inactive).
For `CCOC(=O)C1CCN(Cc2nnc(-c3cccc(Br)c3)o2)CC1` the value was -5.55% (inactive).
On to `Cc1ccc(S(=O)(=O)NCCC(=O)Nc2cccc(S(N)(=O)=O)c2)cc1C`, for which the potentiation was -4.48% (inactive).
For `CCN(CC(=O)Nc1ccccc1OC)C(=O)CC1CC2CCC1C2` (configuration not stated) the value was 5.39% (inactive).
Consider `N#Cc1ccc(-c2cccs2)nc1SCc1ccc(Br)cc1`, for which the potentiation is -0.921% (inactive).
`CCOC(=O)Cc1csc(NC(=O)CSc2ccc(Br)cc2)n1`: the potentiation was -0.963% (inactive).
For `O=C(CCNS(=O)(=O)c1ccccc1)NCCCc1ccccc1` the value was -12.4% (inactive).
Next, `COc1cccc(NC(=O)C2c3cc(OC)c(OC)cc3C(=O)N(C)C2c2cccnc2)c1` (configuration not stated): 30.1% (active); `Nc1nc(Nc2ccccc2F)nc(NC2CCCCC2)c1[N+](=O)[O-]`: 6.13% (inactive); `COC(=O)c1cnc(N2CCN(c3ccccc3OC)CC2)c2ccccc12`: 3.09% (inactive).
For `Cc1cccc(OCCC(=O)Nc2cc(S(=O)(=O)N3CCCCC3)ccc2N2CCOCC2)c1` the value was 38.1% (active); for `COc1ccc(S(=O)(=O)N2CCC(C(=O)NCc3ccco3)CC2)cc1C`, 6.74% (inactive).
As for `CCOC(=O)N1CCC(NC(=O)CCc2ccccc2)CC1`, the potentiation was -4.2% (inactive).
For `Cc1cc(F)ccc1NS(=O)(=O)c1ccc(-n2cccn2)cc1` the value was -0.96% (inactive); for `Cc1ccc(C2C=C(c3ccc(Cl)cc3)Nc3nc(NC(=O)CCC(=O)O)nn32)cc1` (configuration not stated), 5.1% (inactive); for `CCOC(=O)N1CCC(c2cc(=O)n(-c3ccccc3)[nH]2)CC1`, 49.5% (active).
For `Cc1ccc(N2CCN(C(=O)CCc3c(C)nc4c(c3C)c(=O)n(C)c(=O)n4C)CC2)c(C)c1` the value was -0.454% (inactive).
Next, `COC(=O)COc1ccc(S(=O)(=O)N2CCOCC2)cc1`: -3.49% (inactive).
Regarding `Cc1sc2nc(CC(N)=O)[nH]c(=O)c2c1-c1ccccc1`, the potentiation is 9.95% (inactive).
For `Cc1cccc(OCCCC(=O)Nc2ccc(S(=O)(=O)N3CCCC3)cc2)c1` the value was 9.5% (inactive).
Next, `CCOc1ccc(NC(=O)CC2C(=O)N(c3cccc(OC)c3)C(=O)N2C2CCCCC2)cc1` (configuration not stated): 2.76% (inactive); `COc1cc(OC)c(C(=O)OCC(=O)N2CC(=O)Nc3ccccc32)cc1OC`: 35.4% (active).
For `CCC(C)n1[nH]c(=O)c2c(C)cc(C)nc21` (configuration not stated) the value was 1.22% (inactive); for `CCN(CC(=O)NCCc1ccccc1)S(=O)(=O)c1ccccc1`, 13.4% (inactive); for `O=C(CCn1c(=O)c2ccccc2n(Cc2ccc(Cl)cc2)c1=O)NCc1ccc2c(c1)OCO2`, -11.6% (inactive).
For the compound `O=C(CC12CC3CC(CC(C3)C1)C2)Nc1ccc2c(c1)COC2=O`, the potentiation is -3.01% (inactive).
Next, `Cc1cccc(C(=O)N2c3nc(-c4ccco4)nn3C3(CCCCC3)[C@@H]3CCCC[C@@H]32)c1`: 11.9% (inactive); `COc1ccc(C2=NOC(C(=O)NCc3ccco3)C2)cc1OC` (configuration not stated): 32.1% (active).
Next, `COc1ccccc1CNCc1ccc(C(=O)O)s1`: 6.15% (inactive).
In the case of `Cc1cc(C)nc(SC(C)C(=O)N/N=C/c2cccs2)n1` (configuration not stated), the potentiation was 12.3% (inactive).
With `CCN1CCc2nc3sc(C(=O)Nc4ccccc4OC(F)(F)F)c(N)c3cc2C1`, the potentiation is 3.95% (inactive).
For `Cc1ccc(CNC(=O)C2CC(=O)N(C3CCCCCCC3)C2)cc1` (configuration not stated) the value was 7.03% (inactive); for `CC(c1ccccc1)n1c(NCCCn2ccnc2)nc2c1c(=O)[nH]c(=O)n2C` (configuration not stated), -8.07% (inactive); for `CCCN(CC(=O)Nc1ccccc1OC)C(=O)CCC(=O)c1ccc(F)cc1`, 30.4% (active).
Next, `CCN1CCN(C(c2ccc(C)cc2)c2c(O)cc(C)n(Cc3ccco3)c2=O)CC1` (configuration not stated): 6.89% (inactive); `Cc1cn(C)c(CC(=O)NCc2ccccc2)c1C(=O)O`: 5.5% (inactive).
Next, `COc1ccc(CNC(=O)C2CC(c3ccc(C(F)(F)F)cc3)=NO2)cc1` (configuration not stated): 11.9% (inactive).
Consider `COc1cc(Cl)c(NC(=O)C(NS(=O)(=O)c2cccs2)C(C)C)c(OC)c1` (configuration not stated), for which the potentiation was -0.155% (inactive).
Next, `Cc1cc(C)c2oc(-c3cccc(NC(=O)c4cccc(F)c4)c3C)nc2c1`: -6.15% (inactive).
For `CCCC(C)n1[nH]c(=O)c2c(C)cc(C)nc21` (configuration not stated) the value was 33% (active); for `Cc1ccc2nc(COc3cccc(NC(=O)Nc4ccc(C)c(Cl)c4)c3)cc(=O)n2c1`, -1.63% (inactive).
For `Cc1ccccc1CNC(=O)CCc1cn(Cc2ccccc2C)c2ccccc12` the value was -1.4% (inactive); for `Nc1nc(NCCCN2CCOCC2)nc(Nc2ccccc2)c1[N+](=O)[O-]`, -1.17% (inactive); for `O=C(Nc1cccc(-c2nnc(-c3ccccc3)o2)c1)C1CCCO1` (configuration not stated), 34% (active).
On to `Cc1cc(C)n2nc(SCC(N)=O)nc2n1`, for which the potentiation was 16.2% (inactive).
Next, `CCOC(=O)C1CCN(c2ncnc3c2oc2ccc(Br)cc23)CC1`: 34.7% (active).
